Data on ten compounds can be found in PubChem BioAssay AID1794835 (Parasite Biology Lab, Institute for Biomedicine and …, 2023).

One may read the inhibition as the change of the read-out against control, counted positive when it falls.

In all, about 2,500 compounds went through this assay and about 45 (2%) were called active. No stated cut-off is given here; in the data, active means inhibition mostly above about 45% (no sharp cut-off); inactive means mostly below about 37%. The sample as a whole holds a higher share of actives than the screen did.

This assay in a line: anti-Giardia activity of synthetic compounds – Compounds Australia Scaffold Library subset, 24/48 h, primary screen (AID 1794835).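 On inhibition: 0% = parasite counts in DMSO vehicle wells.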 As to conditions: Giardia lamblia BRIS/91/HEPU/1279 trophozoite counts, imaging, at 10 µM.
The mark [1] stands for this setting: measured here: growth inhibition at 24 h, stronger effect = higher value.

`CC(=O)Nc1ccc([N+](=O)[O-])c2nonc12`: the inhibition runs as follows: (stronger effect = higher value) 63.4% (active); under setting [1], 45%. With `CCc1ccc(NC(=O)[C@@H]2c3cc(OC)c(OC)cc3C(=O)N3CCCC[C@@H]23)cc1`, the inhibition (stronger effect = higher value) is 28.1% (inactive). Turning to `Cc1nn(C)c(C)c1CC(=O)N1CCC(N2CCCC2)C1` (stereo unspecified), the inhibition result was “inactive”.

In the case of `CSc1ccc(C2NCc3ccccc3-n3cccc32)cc1` (stereo unspecified), the inhibition was 3.9% (inactive) (stronger effect = higher value) and 18.8% under setting [1].

Turning to `COc1ccc(C2c3cccn3-c3ccccc3CN2C(=O)CCC(=O)NC2CCCCC2)cc1` (stereo unspecified), the inhibition result is “inactive”. For `O=[N+]([O-])c1ccc(N2CCC(c3ncc[nH]3)CC2)c2ccncc12`, the inhibition is 88.1% (active) (stronger effect = higher value) and 64.1% under setting [1].

For `Cc1cccc(NC(=O)CN2CC(c3ccccc3)CC2=O)c1` (stereo unspecified), the inhibition by setting is: (stronger effect = higher value) 10.4% (inactive); under setting [1], 2.3%. With `CC(=O)N1N=C2C3CCN(CC3)[C@@H]2[C@@H]1c1cccc2ccccc12`, the compound was called inactive. The compound further showed an inhibition under setting [1] of 4.2%. Take `Cc1ccc2c(C3CCNCC3)c[nH]c2c1`: the inhibition entry was “inactive”. Turning to `Cc1cccc(OCC(=O)N2CCN(Cc3nnsc3Cl)CC2)c1C`, the inhibition by setting is: (stronger effect = higher value) 35.2% (inactive); under setting [1], 20.5%.
